USP8 block = inhibitors of human USP8 deubiquitinase; Ubiquitin carboxyl-terminal hydrolase 8 (Homo sapiens), P40818; AID 1645853, 2021; purified USP8, Ub-rhodamine cleavage fluorescence, 30 min; inhibition, % at 20 µM; actives 4.2% (n = 47,000)
USP30 inh = inhibitors of human USP30 deubiquitinase | AID 1645860, 2021 | purified USP30, Ub-rhodamine cleavage fluorescence | Ubiquitin carboxyl-terminal hydrolase 30 (Homo sapiens), Q70CQ3 | actives 5.3% (n = 47,000) | inhibition, % at 25 µM
Target sequence (Q70CQ3 whole entry, looked up): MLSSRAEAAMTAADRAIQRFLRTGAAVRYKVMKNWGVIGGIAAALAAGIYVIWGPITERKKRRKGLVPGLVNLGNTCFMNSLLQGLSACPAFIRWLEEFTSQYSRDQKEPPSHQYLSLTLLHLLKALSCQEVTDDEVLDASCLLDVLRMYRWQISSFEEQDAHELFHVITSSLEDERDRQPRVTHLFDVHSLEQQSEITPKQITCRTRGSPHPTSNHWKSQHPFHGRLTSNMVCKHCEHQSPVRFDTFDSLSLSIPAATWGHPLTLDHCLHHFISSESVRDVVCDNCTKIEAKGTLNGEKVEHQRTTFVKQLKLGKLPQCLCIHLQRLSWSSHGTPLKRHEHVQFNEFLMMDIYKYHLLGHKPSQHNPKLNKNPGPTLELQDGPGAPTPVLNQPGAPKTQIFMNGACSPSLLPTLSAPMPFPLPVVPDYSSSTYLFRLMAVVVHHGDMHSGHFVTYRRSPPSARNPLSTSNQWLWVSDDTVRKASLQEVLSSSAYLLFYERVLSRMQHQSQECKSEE
USP28 inh = inhibitors of human USP28 deubiquitinase | Ubiquitin carboxyl-terminal hydrolase 28 (Homo sapiens), Q96RU2 | purified USP28, Ub-rhodamine cleavage fluorescence, 30 min | inhibition, % at 25 µM | actives 3% (n = 47,000) | AID 1645857, 2021
USP7 inh = inhibitors of human USP7 deubiquitinase | actives 0.3% (n = 47,000) | inhibition, % at 20 µM | purified USP7, Ub-rhodamine cleavage fluorescence | Ubiquitin carboxyl-terminal hydrolase 7 (Homo sapiens), Q93009
USP17 inh = inhibitors of human USP17 deubiquitinase | inhibition, % at 50 µM | actives 6.5% (n = 47,000) | purified USP17, Ub-rhodamine cleavage fluorescence, 3 h
USP10 block = inhibitors of human USP10 deubiquitinase | Ubiquitin carboxyl-terminal hydrolase 10 (Homo sapiens), Q14694 | purified USP10, Ub-rhodamine fluorescence, 60 min | inhibition, % at 20 µM | actives 1.1% (n = 47,000) | AID 1645856, 2021
A number is an active result. Rows were chosen to be rich in hits. Some 13% of all compounds tested hit in one or more screens of this group. Rule as the data show it: active = inhibition above about 30%; inactive = the rest.

COc1ccc(CC(=O)Nc2cc(F)c3nc(N4CCOCC4)ccc3c2)cc1 was read as USP8 block 49, USP30 inh inactive, USP28 inh inactive, USP7 inh inactive, USP17 inh inactive and USP10 block inactive.
Screening COc1cccc(Cn2nc3n(CC(C)C)c(=O)c4ccc(C(=O)NCC(C)C)cc4n3c2=O)c1 returned USP8 block inactive, USP30 inh 64.9, USP28 inh inactive, USP7 inh inactive, USP17 inh 39.3 and USP10 block inactive.
Screening COc1ccc2nc(NC(=O)c3cc4ccc5cccnc5c4[nH]3)sc2c1 returned USP8 block 79.9, USP30 inh inactive, USP28 inh inactive, USP7 inh inactive, USP17 inh inactive and USP10 block 32.7.
Screening COc1cccc(NC2=NS(=O)(=O)c3ccccc32)c1 returned USP8 block inactive, USP30 inh 41.3, USP28 inh inactive, USP7 inh inactive, USP17 inh 40.8 and USP10 block inactive.
`COCCn1c(=O)[nH]c2cc(C(=O)N3CCC(O)(c4cccc(C(F)(F)F)c4)CC3)ccc2c1=O` gave USP8 block inactive, USP30 inh inactive, USP28 inh inactive, USP7 inh inactive, USP17 inh inactive and USP10 block inactive.
COc1ccccc1-c1nc(-c2cn(-c3ccc(F)cc3)nn2)no1 was read as USP8 block 89, USP30 inh 41, USP28 inh inactive, USP7 inh inactive, USP17 inh 31 and USP10 block 33.
`CC(=O)c1cccc(NC(=O)C(C)Nc2nc(Nc3cc(C)cc(C)c3)nc(Nc3cc(C)cc(C)c3)n2)c1` (centres undefined) gave USP8 block inactive, USP30 inh inactive, USP28 inh inactive, USP7 inh inactive, USP17 inh inactive and USP10 block inactive.
For CC1C(=O)N2CCCc3cc(NC(=O)c4ccc(F)cc4)cc1c32 (centres undefined) the results were USP8 block inactive, USP30 inh inactive, USP28 inh inactive, USP7 inh inactive, USP17 inh inactive and USP10 block inactive.
For O=C(COC(=O)c1cc2ccccc2cc1O)Nc1ccc(Cl)cn1 the results were USP8 block 36.8, USP30 inh inactive, USP28 inh inactive, USP7 inh inactive, USP17 inh inactive and USP10 block inactive.
For C=C1NC(=O)[C@@H](CC)NC(=O)CNC(=O)[C@H](Cc2c[nH]c3cccc(OC)c23)NC(=O)[C@H](Cc2c[nH]c3ccccc23)NC(=O)c2csc(n2)[C@@H](C)NC(=O)CN(C)C1=O the results were USP8 block inactive, USP30 inh inactive, USP28 inh inactive, USP7 inh inactive, USP17 inh 32 and USP10 block inactive.
`COc1ccc(-c2nnc(N3CCC(C(=O)NC4CCCC4)CC3)o2)cc1` gave USP8 block inactive, USP30 inh 80, USP28 inh inactive, USP7 inh inactive, USP17 inh 75 and USP10 block inactive.
For Cc1nc(-c2ccccc2)nc2c1CC(=O)N2Cc1cccnc1 the results were USP8 block 52, USP30 inh inactive, USP28 inh inactive, USP7 inh inactive, USP17 inh inactive and USP10 block inactive.
For CC1CC(=O)c2c(cc3c(-c4c(O)cc(O)c5c(O)c6c(cc45)OC(C)CC6=O)c(O)cc(O)c3c2O)O1 (centres undefined) the results were USP8 block 78, USP30 inh inactive, USP28 inh 85, USP7 inh 74, USP17 inh 88 and USP10 block 83.
`COc1ccc(Cn2nnc(C(=O)N3CCCCC3)c2-n2cccc2)cc1` gave USP8 block inactive, USP30 inh inactive, USP28 inh inactive, USP7 inh inactive, USP17 inh 30 and USP10 block inactive.
For CCOC(=O)c1cc2c(ccn2C)n1Cc1cccc2ccccc12 the results were USP8 block 87, USP30 inh inactive, USP28 inh inactive, USP7 inh inactive, USP17 inh 54 and USP10 block inactive.
CSc1cccc(NC(=O)C2Cc3ccccc3CN2C(=O)c2ccco2)c1 (centres undefined) was read as USP8 block inactive, USP30 inh inactive, USP28 inh inactive, USP7 inh inactive, USP17 inh 31 and USP10 block inactive.
Screening O=C(COc1ccccc1)Nc1ccc(-c2nc3cnccc3o2)c(O)c1 returned USP8 block 84.0, USP30 inh inactive, USP28 inh inactive, USP7 inh 36.2, USP17 inh inactive and USP10 block inactive.
`c1cc(-c2noc(-c3ccoc3)n2)cc(-c2ccn[nH]2)c1` gave USP8 block inactive, USP30 inh inactive, USP28 inh inactive, USP7 inh inactive, USP17 inh inactive and USP10 block inactive.
Screening c1ccc(COc2ccc3[nH]c4c(c3c2)CCCCCC4)cc1 returned USP8 block inactive, USP30 inh inactive, USP28 inh inactive, USP7 inh inactive, USP17 inh 42 and USP10 block inactive.
Screening COc1cccc(NC(=O)c2cc(-c3ccccc3)n[nH]2)c1 returned USP8 block inactive, USP30 inh inactive, USP28 inh inactive, USP7 inh inactive, USP17 inh inactive and USP10 block inactive.
For Cc1cc(C(F)(F)F)n(-c2ccc(NC(=O)Nc3cccc(C(F)(F)F)c3)cc2)n1 the results were USP8 block inactive, USP30 inh inactive, USP28 inh 42.6, USP7 inh inactive, USP17 inh 39.0 and USP10 block 30.2.
CCCCNC(=O)C1Sc2nnc(-c3ccccc3)n2NC1c1ccccc1 (centres undefined) was read as USP8 block inactive, USP30 inh 50, USP28 inh inactive, USP7 inh inactive, USP17 inh inactive and USP10 block inactive.
CCC(C(=O)Nc1ncc2c(n1)CC(c1ccc(C)cc1)CC2=O)c1ccccc1 (centres undefined) was read as USP8 block inactive, USP30 inh inactive, USP28 inh inactive, USP7 inh inactive, USP17 inh inactive and USP10 block inactive.
`CC(C)NC(=O)COc1cccc(-c2noc(-c3ccc(F)cc3)n2)c1` gave USP8 block inactive, USP30 inh inactive, USP28 inh inactive, USP7 inh inactive, USP17 inh inactive and USP10 block inactive.
Screening O=C(Nc1ccc(CN2CCOCC2)cc1)c1cccc(Br)c1 returned USP8 block inactive, USP30 inh inactive, USP28 inh 38.1, USP7 inh inactive, USP17 inh inactive and USP10 block inactive.
For CC(=O)N1CCCC1c1nnc2n1CCN(C(=O)CC1CCCCC1)CC2 (centres undefined) the results were USP8 block inactive, USP30 inh inactive, USP28 inh inactive, USP7 inh inactive, USP17 inh inactive and USP10 block inactive.
For COc1ccc2c(CCN=C(NC(=O)/C=C/c3ccc(OC)c(OC)c3)Nc3nc(C)cc(C)n3)c[nH]c2c1 the results were USP8 block inactive, USP30 inh inactive, USP28 inh inactive, USP7 inh inactive, USP17 inh inactive and USP10 block inactive.
`Cc1nc2ccccc2n1CC(O)Cn1c2ccccc2c2ccccc21` (centres undefined) gave USP8 block inactive, USP30 inh inactive, USP28 inh inactive, USP7 inh inactive, USP17 inh inactive and USP10 block inactive.
